Measurements published in PubChem BioAssay (Tox21).
Several values for one entry are separate records, joined by “and”; a condition that tells them apart may be missing. Equal entries are not always repeated. Inconclusive results are not listed. Entries that show only a call come without a potency. More than one record can exist for a structure, and the calls need not agree. Activity calls are given as the source filed them. Unless noted, the call rests on the fitted dose curve; in most records, active means well fitted curve in the direction sought with a large enough effect in the repeat runs; inconclusive means weak or mixed curves; inactive means no such curve, though single readings can be large; an effect the other way counts as inactive or inconclusive.

test system: not listed separately; experiment: qHTS assay to identify small molecule antagonists of the thyroid receptor (TR) signaling pathway - cell viability counter screen (AID 743064); conditions: GH3.TRE-Luc viability, CellTiter-Fluor, 24 h; series mostly up to 70.3 µM; further: nearly all actives have a fitted effect of over 50% in size; further: potency means the concentration at half of the fitted maximal effect
Procedure, shortened: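 Compounds were tested on GH3.TRE-Luc cells in the presence of T3 at 1 nM final. Following 23.5 h at 37 °C, cell viability was quantified by CellTiter-Fluor.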

Compound	Potency
CC1=C(/C=C/C(C)=C/C=C/C(C)=C/CO)C(C)(C)CCC1	inactive
O=C1N=C(O)CN1/N=C/c1ccc(-c2ccc([N+](=O)[O-])cc2)o1	15 µM (active) and 30.6 µM (active)
OCC#CCO	inactive
CCOC(=O)/C=C\C(=O)OCC	inactive
CCCCC/C=C\C/C=C\CCCCCCCC(=O)OC	inactive
CCCCCCOC(C)=O	inactive
S=c1nc[nH]c2nc[nH]c12	inactive
CC(=O)[C@@]1(O)CC[C@H]2[C@@H]3CCC4=CC(=O)CC[C@]4(C)[C@H]3CC[C@@]21C	inactive
CCCCCCCCCC(=O)O	inactive
CC(C)n1c(/C=C/[C@@H](O)C[C@@H](O)CC(=O)O)c(-c2ccc(F)cc2)c2ccccc21	inactive
CCCCC(CC)COC(=O)CCCCCCCC(=O)OCC(CC)CCCC (configuration not stated)	inactive
OCC1CCCO1 (configuration not stated)	inactive
O=[N+]([O-])c1cc(N(CCO)CCO)ccc1NCCO	61 µM (active)
C/C=C(C)/C=C/C=C(C)C	inactive
C=C1CC[C@H](O)CC1=C/C=C1\CCC[C@]2(C)[C@@H]([C@H](C)/C=C/[C@H](C)C(C)C)CC[C@@H]12	60.6 µM (active)
C=C(C)C(=O)OCC(CC)(COC(=O)C(=C)C)COC(=O)C(=C)C	inactive
Oc1ccc2ccccc2c1	inactive
CCCCCCCCCCC=CC1CC(=O)OC1=O (configuration not stated)	inactive
Oc1ccc(OCc2ccccc2)cc1	9.02 µM (active)
Cc1cc(Cc2ccc(N)c(C)c2)ccc1N	inactive
CNC[C@H](O)[C@@H](O)[C@H](O)[C@H](O)CO	inactive
CC(C)(C)C(=O)C1C(=O)c2ccccc2C1=O	67.9 µM (active)
CCCCCCCCCCCCN	inactive and 24.3 µM (active)
Cc1cc(NS(=O)(=O)c2ccc(N)cc2)no1	inactive
O=C1O[C@H](CO)[C@@H](O)[C@H](O)[C@H]1O	inactive
CCC(=O)O	inactive

test system: not listed separately; experiment: qHTS assay to identify small molecule antagonists of the thyroid receptor (TR) signaling pathway (AID 743065); conditions: GH3.TRE-Luc, T3-stimulated luciferase inhibition, 23.5 h; series mostly up to 70.3 µM; further: nearly all actives have a fitted effect of over 55% in size; further: potency means the concentration at half of the fitted maximal effect
Procedure, shortened: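 GH3.TRE-Luc rat pituitary cells carrying two TR response elements driving luciferase were plated for 4 h, given compound plus 1 nM T3 (final), and incubated 23.5 h at 37 C. ONE-Glo luminescence measured reporter inhibition; CellTiter-Fluor fluorescence tracked cytotoxicity.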

Compound	Potency
O=C1N=C(O)CN1/N=C/c1ccc(-c2ccc([N+](=O)[O-])cc2)o1	27.3 µM (active)
S=c1nc[nH]c2nc[nH]c12	inactive
CC(C)(C)C1CCC(O)CC1 (configuration not stated)	inactive
CCCCCCCCCC(=O)O	inactive
NCc1cccc(CN)c1	inactive
CC(C)n1c(/C=C/[C@@H](O)C[C@@H](O)CC(=O)O)c(-c2ccc(F)cc2)c2ccccc21	13.3 µM (active) and 21.7 µM (active)
CCCCC(CC)COC(=O)CCCCCCCC(=O)OCC(CC)CCCC (configuration not stated)	inactive
C=C(C)C(=O)OCCC[Si](OC)(OC)OC	inactive
CC1=CC[C@H]2C[C@@H]1C2(C)C	inactive
C=C1CC[C@H](O)CC1=C/C=C1\CCC[C@]2(C)[C@@H]([C@H](C)/C=C/[C@H](C)C(C)C)CC[C@@H]12	26.6 µM (active) and 54 µM (active) and 54.5 µM (active)
CCCCC(CC)C(=O)OCCOCCOCCOC(=O)C(CC)CCCC (configuration not stated)	inactive
C=C(C)C(=O)OCC(CC)(COC(=O)C(=C)C)COC(=O)C(=C)C	inactive
C[C@@H]1O[C@@H](OC[C@H]2O[C@@H](Oc3c(-c4ccc(O)c(O)c4)oc4cc(O)cc(O)c4c3=O)[C@H](O)[C@@H](O)[C@@H]2O)[C@H](O)[C@H](O)[C@H]1O	inactive
O=C(c1cc(O)c(O)c(O)c1)c1ccc(O)c(O)c1O	43.1 µM (active) and 68.6 µM (active)
Cc1cc(Cc2ccc(N)c(C)c2)ccc1N	inactive
CNC[C@H](O)[C@@H](O)[C@H](O)[C@H](O)CO	inactive
Cc1cc(NS(=O)(=O)c2ccc(N)cc2)no1	inactive
Oc1c(Cl)cc(Cl)c(Cl)c1Cl	47.5 µM (active) and 30.6 µM (active)

test system: thyroid hormone receptor (rat, GH3 cells); experiment: qHTS assay to identify small molecule agonists of the thyroid receptor (TR) signaling pathway (AID 743066; calls by dose curve); conditions: GH3.TRE-Luc cells, TR agonist luciferase, 24 h; series mostly up to 83.9 µM

Compound	outcome
CC1=C(/C=C/C(C)=C/C=C/C(C)=C/CO)C(C)(C)CCC1	inactive
O=C1N=C(O)CN1/N=C/c1ccc(-c2ccc([N+](=O)[O-])cc2)o1	inactive
OCC#CCO	inactive
CC1CC(OC(=O)c2ccccc2O)CC(C)(C)C1 (configuration not stated)	inactive
CCCCC/C=C\C/C=C\CCCCCCCC(=O)OC	inactive
S=c1nc[nH]c2nc[nH]c12	inactive
CC(C)(C)C1CCC(O)CC1 (configuration not stated)	inactive
CCCCCCCCCC(=O)O	inactive
NCc1cccc(CN)c1	inactive
CC(C)n1c(/C=C/[C@@H](O)C[C@@H](O)CC(=O)O)c(-c2ccc(F)cc2)c2ccccc21	inactive
CCCCC(CC)COC(=O)CCCCCCCC(=O)OCC(CC)CCCC (configuration not stated)	inactive
CCOC(=O)C1OC1c1ccccc1 (configuration not stated)	inactive
C=C(C)C(=O)OCCC[Si](OC)(OC)OC	inactive
O=[N+]([O-])c1cc(N(CCO)CCO)ccc1NCCO	inactive
CC1=CC[C@H]2C[C@@H]1C2(C)C	inactive
C/C=C(C)/C=C/C=C(C)C	inactive
C=C1CC[C@H](O)CC1=C/C=C1\CCC[C@]2(C)[C@@H]([C@H](C)/C=C/[C@H](C)C(C)C)CC[C@@H]12	inactive
CCCCC(CC)C(=O)OCCOCCOCCOC(=O)C(CC)CCCC (configuration not stated)	inactive
C=C(C)C(=O)OCC(CC)(COC(=O)C(=C)C)COC(=O)C(=C)C	inactive
CCCCCCCCCCC=CC1CC(=O)OC1=O (configuration not stated)	inactive
C[C@@H]1O[C@@H](OC[C@H]2O[C@@H](Oc3c(-c4ccc(O)c(O)c4)oc4cc(O)cc(O)c4c3=O)[C@H](O)[C@@H](O)[C@@H]2O)[C@H](O)[C@H](O)[C@H]1O	inactive
O=C(c1cc(O)c(O)c(O)c1)c1ccc(O)c(O)c1O	inactive
Cc1cc(Cc2ccc(N)c(C)c2)ccc1N	inactive
CNC[C@H](O)[C@@H](O)[C@H](O)[C@H](O)CO	inactive
CC(C)(C)C(=O)C1C(=O)c2ccccc2C1=O	inactive
CCCCCCCCCCCCN	inactive
Cc1cc(NS(=O)(=O)c2ccc(N)cc2)no1	inactive
Oc1c(Cl)cc(Cl)c(Cl)c1Cl	inactive
